Here are results for 20 compounds from PubChem BioAssay (NCI).

Compounds without any hit were thinned out: in the full panel of roughly 83,000, 20% have a hit.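 Each cell line was grown in a 96-well plate and treated with one concentration of compound for 48 hours. Values below 10 were considered active.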 Unmarked numbers belong to inactive results. The source made the active and inactive calls.

Common to all, as to test: NCI-60 one-dose screen, 48 h (100 = growth as untreated, 0 = no growth, -100 = all killed)
Common to all, as to details: 10 µM unless noted

Experiment [1] has as its system DU-145 prostate.
In experiment [2] the test system is K-562 leukemia.
Experiment [3] deals with MDA-MB-231 breast.
Experiment [4] deals with RXF 393 renal.
For experiment [5], the system named is SF-268 CNS.
In experiment [6] the test system is SF-295 CNS.
Experiment [7] relates to SF-539 CNS.
Experiment [8] has as its system UACC-257 melanoma.
The subject of experiment [9] is M14 melanoma.

For the compound `COc1cc2nc(Cl)nc(Nc3cccc(C4=Nc5c(N)nc(N)nc5NC(c5ccc6c(c5)OCO6)C4)c3)c2cc1OC` (stereo unspecified), the growth in experiment [1] is 81.4%; in [2], 4.53% (active); in experiment [3] it was 79.9%; in experiment [4], 56.1%; in [5], 75.6%; in experiment [6], 37.7%. Also, the growth in [7] was 86.5%; in experiment [8] it was 105%; in experiment [9] it was 89.7%.
Regarding `O=C(CN1CCN(c2cc(=O)n(-c3ccccc3)c3ccccc23)CC1)Nc1cccc(C(F)(F)F)c1`, the growth in experiment [1] is 64.7%; in experiment [2] it was 23.4%; in [3], 68.7%; in experiment [4], 62.2%; in [5], 66.2%; in experiment [6] it was 59%. Further, the growth in [7] was 71.5%; in experiment [8], 38.8%; in [9], 60.5%.
For `CC(=O)N(C)C1CCc2c(sc(NC(=O)c3ccc(C(C)(C)C)cc3)c2C(N)=O)C1` (stereo unspecified), the growth in experiment [1] is 58.9%; in [2], 62.3%; in [3], 75.5%; in experiment [4], 96.2%; in experiment [5] it was 99%; in experiment [6], 43.8%. The figures for the growth in [7], in [8] and in [9] were 79.7%, 86.9% and 75.5%, respectively.
As for `NC(N)=Nc1ccc(Oc2cccc(Nc3cccc(C(F)(F)F)c3)c2)cn1`, the growth was -10.7% (active) in [1]; -47.3% (active) in experiment [2]; 12% in experiment [3]; 2.79% (active) in [4]; 49.3% in [5]; -86.1% (active) in experiment [6]. Further, the growth in [7] is 70.8%; in [8] it was 25.8%; in experiment [9], 5.01% (active).
Regarding `COc1cc(OC)cc(C(=O)Nc2sc3c(c2C(N)=O)CCC(=O)C3)c1`, the growth is 99.4% in experiment [1]; 52.4% in experiment [3]; 85.1% in experiment [4]; 30.7% in experiment [5]; 65.3% in experiment [6]; 16.6% in experiment [7]. Besides, the growth was 53.2% in experiment [8] and 22.9% in [9].
On to `O=C(CCn1c[n+](CC(=O)c2ccc(-c3ccccc3)cc2)c2ccccc21)Nc1cccc2cccnc12`, for which the growth in [1] is 78.9%; in [2] it was 22.9%; in experiment [3] it was 49.6%; in [4], 69.6%; in experiment [5] it was 55%; in experiment [6] it was 89.6%. For the same compound, the growth is 75.5% in experiment [7], 23.6% in experiment [8] and 49.1% in [9].
Turning to `COc1cc2nc(Cl)nc(Nc3cccc(C4=Nc5c(N)nc(N)nc5NC(c5ccc(Cl)cc5)C4)c3)c2cc1OC` (stereo unspecified), the growth in experiment [1] was 87.7%; in experiment [2], -22% (active); in experiment [3], 72.9%; in experiment [4], 73.6%; in experiment [5], 84.2%; in experiment [6], -23.9% (active). Moreover, the growth was 89.3% in experiment [7], 87.3% in [8] and 52.2% in experiment [9].
For the compound `COc1cc2nc(Cl)nc(Nc3cccc(C4=Nc5c(N)nc(N)nc5NC(c5ccc(F)cc5)C4)c3)c2cc1OC` (stereo unspecified), the growth in experiment [1] was 79.4%; in experiment [3] it was 76.4%; in experiment [4] it was 51.1%; in experiment [5], 77.4%; in experiment [6], 2.02% (active); in experiment [7], 88.6%. Further, the growth in experiment [8] was 92.1%; in [9], 86.8%.
Regarding `CNc1ncc2cc(-c3ccc(-c4ncccc4F)cc3Cl)c(=O)n(CC3OCC(N)CO3)c2n1` (stereo unspecified), the growth in experiment [1] was 63.3%; in experiment [2], 78.8%; in experiment [3] it was 10.8%; in experiment [4] it was -9.68% (active); in experiment [5], 24.8%; in experiment [6], 74.3%. Further, the growth is 67.4% in experiment [7], 93% in experiment [8] and 87.9% in experiment [9].
Take `COc1cc2nc(Cl)nc(Nc3cccc(C4=Nc5c(N)nc(N)nc5NC(c5ccc(Br)cc5)C4)c3)c2cc1OC` (stereo unspecified): the growth in experiment [1] is 90%; in experiment [3], 92.9%; in experiment [4], 77.2%; in experiment [5] it was 84.4%; in [6] it was 32%; in experiment [7], 93.2%. Also, the results for the growth in experiment [8] and in experiment [9] were 105% and 84.1%, respectively.
With `COc1ccccc1-n1cc(C#N)c(N)c1C(=O)c1ccc(C)cc1`, the growth in [1] was 99.2%; in experiment [2], 28.4%; in experiment [3], 90.9%; in [4] it was 76.6%; in [5], 90.6%; in experiment [6] it was 74.1%. Also, the growth was 97% in experiment [7], 78.3% in experiment [8] and 59.8% in experiment [9].
Turning to `C#C[C@]1(O)CC[C@H]2[C@@H]3CC=C4c5sc(-c6ccc7c(c6)OCO7)nc5CC[C@]4(C)[C@H]3CC[C@@]21C`, the growth in experiment [1] is 20.1%; in experiment [2], 32.6%; in experiment [3] it was 51.8%; in experiment [4], -49.3% (active); in experiment [5], 51.7%; in experiment [6], -47.7% (active). Further, the values for the growth in experiment [7], in experiment [8] and in [9] were -36.6% (active), 17.7% and 6.34% (active), respectively.
As to `CC(C)(C)c1ccc(CC(=O)Nc2sc3c(c2C(N)=O)CCC(=O)C3)cc1`, the growth is 26.4% in experiment [1]; -20.2% (active) in experiment [3]; -12.5% (active) in experiment [4]; 26% in experiment [5]; 10.1% in experiment [6]; -36.4% (active) in experiment [7]. The growth is -10.8% (active) in [8] and 7.16% (active) in experiment [9].
`CC(C)(C)c1ccc(C(=O)Nc2sc3c(c2C(N)=O)CCC(O)C3)cc1` (stereo unspecified): the growth in experiment [1] is 58.6%; in [2], 6.74% (active); in experiment [3], 65.6%; in [4] it was 44.5%; in experiment [5], 63.2%; in [6], -1.38% (active). The growth in experiment [7] was 23.3%; in [8] it was 36.8%; in experiment [9], -3.35% (active).
As for `O=C(CN1CCN(c2cc(=O)[nH]c3ccc(F)cc23)CC1)Nc1ccc(Cl)cc1`, the growth was 78.1% in experiment [1]; 78.8% in experiment [2]; 62.2% in [3]; -3.61% (active) in experiment [4]; 38.3% in experiment [5]; 67.2% in experiment [6]. Also, the growth was 56.9% in experiment [7], 65% in [8] and 85% in experiment [9].
Consider `NC(N)=Nc1ccc(Oc2cccc(Nc3ccc(Br)c(C(F)(F)F)c3)c2)cc1`, for which the growth in experiment [1] is 22.8%; in experiment [2], -11.1% (active); in [3], -7.69% (active); in experiment [4] it was 40.7%; in experiment [5], 25.3%; in experiment [6], -65.3% (active). The growth in [7] was 54.3%; in experiment [8], 0.206% (active); in experiment [9], 8.54% (active).
For `COc1ccccc1-n1cc(C#N)c(N)c1C(=O)c1ccc(Br)cc1`, the growth in experiment [1] was 97.3%; in experiment [2], 20.1%; in [3] it was 79.8%; in experiment [4], 85.8%; in experiment [5], 89%; in experiment [6] it was 45.5%. Further, the growth in experiment [7] is 82.7%; in experiment [8] it was 72.5%; in [9], 42.3%.
For the compound `COc1ccc(/C=C(\C#N)C(=O)N2c3ccccc3Sc3ccc(SC)cc32)cc1F`, the growth in experiment [1] is 97.3%; in experiment [2], 80.8%; in [3], 84.7%; in experiment [4], 100%; in experiment [5], 91.8%; in experiment [6], 104%. For the same compound, the growth in experiment [7] was 96.7%; in [8], 93.1%; in experiment [9], 105%.
Turning to `NC(N)=Nc1ccc(Oc2cccc(Oc3ccc(Cl)c(C(F)(F)F)c3)c2)cn1`, the growth was -91.9% (active) in [1]; -54.7% (active) in [2]; -82.9% (active) in [3]; 7.96% (active) in [4]; 64.9% in experiment [5]; -93.5% (active) in experiment [6]. Besides, the growth is -79.7% (active) in experiment [7], -56% (active) in experiment [8] and -84.3% (active) in experiment [9].
Take `COc1ccc(-c2nc3cccc(O)c3c(=O)n2Cc2ccccc2)cc1COc1ccc(NC(C)=O)cc1`: the growth was 50.2% [3 µM] in experiment [1]; 18.9% [3 µM] in experiment [2]; 64.2% [3 µM] in [3]; 52.6% [3 µM] in [4]; 58.2% [3 µM] in experiment [5]; 23.8% [3 µM] in experiment [6]. The growth in [7] was 40.1% [3 µM]; in [8], 67.2% [3 µM]; in experiment [9] it was 53.8% [3 µM].
